Test results: PubChem BioAssay (NCATS)
Inconclusive results are not listed. Where a call stands in place of a potency, no number is given. Activity calls are given as the source filed them. Calls follow the shape of the dose curve; as a rule, active = well fitted cell-killing curve with a large enough effect; inconclusive = small, poorly fitted or top-dose-only effect, or effect the other way; inactive = no such curve, though single readings can be large or run the other way.

Assay: Quantitative highthroughput screen to assess conditional lethalithy of SEM cells grown in Human Plasma-Like Medium with dialyzed fetal bovine serum (HPLM+ds) (AID 1963882); also: nearly all actives have a fitted effect of over 35% in size
Conditions: SEM B-ALL cells in HPLM+ds, CellTiter-Glo viability, 48 h; series mostly up to 45.8 µM
Source text: Assay Provider: Jason Cantor Ph.D.
Department of Biochemistry
University of Wisconsin-Madison, Madison, WI, USA
Chemical screening studies have identified drug sensitivities across hundreds of cancer cell lines but most putative therapeutics fail to translate. Discovery and development of drug candidates in models that more accurately reflect nutrient levels in human blood is a major challenge. Here we performed high-throughput screens in conventional versus Human Plasma-Like Medium (HPLM) to identify compounds that were "missed" when screening using the artificial culture condition. Sets of conditional anticancer compounds spanned phases of clinical development and included non-oncology drugs were assessed. […] We also traced conditional phenotypes for several chemotherapeutics to availability of HPLM-specific metabolites and confirmed others for compounds whose reported targets are encoded by nonessential genes. Our findings establish generalizable strategies for exploiting conditional lethality in HPLM to reveal therapeutic candidates and mechanisms of action in cancer cells.
Described herein are the results of each viability screens against three cell lines: NOMO1 (an acute myeloid leukemia cell line); P12-Ichikawa (a T-cell acute lymphoblastic leukemia); and SEM (a B-cell ALL). Each assay was screened using 3 different cell culture media: homemade human plasma-Like medium with 10% dialyzed fetal bovine serum (HPLM+ds); RPMI1640 with 10% untreated FBS and 5mM glucose (RPMI+s); and RPMI1640 with 10% dialyzed fetal bovine serum and 5 mM glucose (RPMI+ds).
PROTOCOL TABLE (as described by Inglese J, Shamu CE and Guy RK. 2007)
SEQUENCE No. (e.g., 1, 2, 3, etc.); […] (e.g., Cells, Incubation, Reagent, etc.); VALUE and DESCRIPTION.
1; Cells; 5 uL; white, solid bottom 1536-well Greiner assay plate.
2; Compounds; 23 nL; Kalypsis pin tool (Wako USA) equipped with a 1536-well pin head to transfer to the assay plates.
3; Incubation; 48 hours; 37C incubation.
4; Reagent; 3 uL; CellTiter Glo (Promega).
5; Incubation; 5 min, room temperature
6; Detection; Luminescence, Viewlux PerkinElmer.
NOTES (numbers refer to Sequence numbers above)
1. Briefly, 5 ul of cell reagent was dispensed using a Multidrop Combi Dispenser. The NOMO1 and SEM cells were plated at 500 cells/well and the P12-Ichikawa line at 1000 cells/well.
2. After seeding the cells, 23 nL of MIPE 4.1 library compounds (in DMSO) were added to each plate using a Kalypsys 1536 Pintool dispenser. Bortezomib at final concentration of […] and DMSO were added to each plate as positive and negative controls respectively. For each screen, MIPE 4.1 compounds were added over an eleven-point concentration range […] in 3-fold dilutions.
3. Each plate was covered with a stainless steel gasketed lid to prevent evaporation and incubated for 48 hour at 37C, 95% relative humidity, and 5% CO2.
4-5. Three microliter CellTilter-GloTM luminescent substrate mix (Promega) reagent was added to the assay plate and incubated at room temperature for 5 min.
6. The luminescence signal was measured using a ViewLux (PerkinElmer) multiplate reader with a 2 second exposure time per plate. Data for each compound were normalized as percent viability such that measurements for DMSO and the empty well controls in each plate were defined as 100% and 0%, respectively.
Potency is read from the fitted curve at half-maximal effect.

Structure (SMILES)	Potency
COc1cc(C(=O)N2CC[C@@H](O)[C@@H](N)C2)cc2nc(-c3cc4ccccc4n3CC3CC3)n(C)c12	1.32 µM (active)
CC(=O)Nc1ccc(OC[C@](C)(O)C(=O)Nc2ccc([N+](=O)[O-])c(C(F)(F)F)c2)cc1	inactive
C[C@]12Cc3cn[nH]c3C[C@@H]1CC[C@@H]1[C@H]2CC[C@@]2(C)[C@H]1CC[C@]2(C)O	inactive
CC(C)(C)[C@]1(O)C[C@@H]2OC(=O)C[C@@]23C(=O)O[C@@H]2OC(=O)[C@H](O)C213 (stereo not given in full)	inactive
O=c1cccc2n1CC1CNC[C@H]2C1	inactive
C[C@@H]1CC[C@@]2(OC1)O[C@H]1C[C@H]3[C@@H]4CC=C5C[C@@H](O[C@@H]6O[C@H](CO)[C@@H](O[C@@H]7O[C@@H](C)[C@H](O)[C@@H](O)[C@@H]7O)[C@H](O)[C@@H]6O[C@@H]6O[C@@H](C)[C@H](O)[C@@H](O)[C@@H]6O)CC[C@]5(C)[C@@H]4CC[C@]3(C)[C@@H]1[C@H]2C	18.7 µM (active)
CNC(=O)c1ccc(N2C(=S)N(c3ccc(C#N)c(C(F)(F)F)c3)C(=O)C23CCC3)cc1F	inactive
COc1ccc(C(=O)c2c(C)n(CCN3CCOCC3)c3ccccc23)cc1	inactive
CC(C)(O)C(=O)Nc1ccc([N+](=O)[O-])c(C(F)(F)F)c1	inactive
CCOC(=O)Nc1ccc(NCc2ccc(F)cc2)cc1N	inactive
Cn1c(CCCC(=O)O)nc2cc(N(CCCl)CCCl)ccc21	inactive
CCOP(=O)(OCC)C(C)NC(=O)N(CCCl)N=O (stereo not given)	inactive
CC[C@@H]1[C@@H](C)O[C@@](O)([C@@H](C)[C@H](O)[C@H](C)[C@H]2OC(=O)C=CC=C[C@@H](C)[C@@H]([C@@H](C)[C@@H](O)[C@H](C)[C@@]3(O)C[C@H](O[C@H]4C[C@H](O)[C@H](O)[C@H](C)O4)[C@H](CC)[C@@H](C)O3)OC(=O)C=CC=C[C@@H]2C)C[C@H]1O[C@H]1C[C@H](O)[C@H](O)[C@H](C)O1	2.35 µM (active)
Oc1ccc2c3c1O[C@H]1c4[nH]c5c(c4C[C@@]4(O)[C@@H](C2)N(CC2CC2)CC[C@]314)C[C@@]1(O)[C@H]2Cc3ccc(O)c4c3[C@@]1(CCN2CC1CC1)[C@H]5O4	inactive
O=P1(N(CCCl)CCCl)NCCCO1 (stereo not given)	9.35 µM (active)
O=C(O)CNC(=O)c1c(O)c2ccccc2n(Cc2ccccc2)c1=O	inactive
CCCCCC[C@H]1C(=O)O[C@H](C)[C@H](NC(=O)c2cccc(NC=O)c2O)C(=O)O[C@@H](C)[C@@H]1OC(=O)CC(C)C	inactive
CCNC(=O)C[C@@H]1N=C(c2ccc(Cl)cc2)c2cc(OC)ccc2-n2c(C)nnc21	0.935 µM (active)
CC[C@H]1C=CC=CC[C@@H](C)[C@H](O)[C@@](C)(O)C(=O)[C@@H](C)[C@H](O)[C@@H](C)C(=O)[C@@H](C)[C@H](O)[C@@H](C)C=CC(=O)O[C@@H]2[C@@H](C)[C@H](CC1)O[C@]1(CC[C@H](C)[C@H](C[C@@H](C)O)O1)[C@H]2C	5.9 µM (active)
C#CC1(O)CCC2C3CCC4=CC(=O)CCC4(C)C3CCC21C (stereo not given)	inactive

Structure (SMILES)	Potency
O=C1C=CC[C@@H]2[C@H]3CCCN4CCC[C@@H](CN12)[C@@H]34	inactive
C[C@]12CC[C@H](O)CC1=CC[C@H]1[C@H]3CCC(=O)[C@@]3(C)CC[C@@H]12	inactive
CC(N[C@H]1C[C@H]1c1ccccc1)c1ccc2c(c1)OCCO2 (stereo not given in full)	inactive
Cc1cc(SCc2sc(-c3ccc(C(F)(F)F)c(F)c3)nc2C)ccc1OCC(=O)O	inactive
C[C@@H]1C[C@@H]([C@H](O)CC2CC(=O)NC(=O)C2)C(=O)[C@@H](C)C1	0.418 µM (active)
Cc1nc(-c2ccc(-c3ccc(C(=O)N4CCc5cc6c(cc54)C4(CCN(C)CC4)CO6)cc3)c(C)c2)no1	inactive
Clc1ccccc1C(c1ccccc1)(c1ccccc1)n1cccn1	inactive
COc1cccc2c1[C@]13CCN(CC4CC4)[C@H](C2)[C@]1(OC)CCC(=O)C3	inactive
CC=C(C)C(=O)N[C@@H](c1ccccc1)[C@@H](O)C(=O)O[C@H]1C[C@@]2(O)[C@@H](OC(=O)c3ccccc3)[C@@H]3[C@]4(OC(C)=O)CO[C@@H]4C[C@H](O)[C@@]3(C)C(=O)[C@H](OC(C)=O)C(=C1C)C2(C)C	inactive
C[C@@H]1[C@@H](CC(C[C@H]2O[C@@H]3O[C@]4(C)CC[C@@H]5[C@H](C)CC[C@@H]([C@H]2C)[C@@]35OO4)C[S+](=O)([O-])c2ccc(COC(=O)N(C)C)cc2)O[C@@H]2O[C@]3(C)CC[C@H]4[C@H](C)CC[C@@H]1[C@@]24OO3 (stereo not given in full)	0.743 µM (active)
N[C@@H](Cc1ccc(N(CCCl)CCCl)cc1)C(=O)O	4.18 µM (active)
COC1=C[C@@H]2[C@@H]3Cc4ccc(OC)c(O)c4[C@]2(CCN3C)CC1=O	inactive
CCOc1ccccc1-n1c(C(C)N2CCN(C(=O)COc3ccc(Cl)cc3)CC2)nc2ccccc2c1=O (stereo not given)	1.05 µM (active)
CCCC[N+]1(C)[C@H]2CC(OC(=O)[C@H](CO)c3ccccc3)C[C@H]1[C@H]1O[C@H]12 (stereo not given in full)	inactive
CCN(CC)C(=O)c1ccc(C2=CC3(CCNCC3)Oc3cccc(O)c32)cc1	inactive
O=C(O)c1nn(Cc2ccc(Cl)cc2Cl)c2ccccc12	inactive
O=S(=O)(F)Cc1ccccc1	inactive
CC(C)(C)c1cc(C=C(C#N)C#N)cc(Br)c1O	inactive
c1cc2c(cc1[C@H]1OC[C@H]3[C@H]1CO[C@H]3c1ccc3c(c1)OCO3)OCO2	inactive
C[C@@H]1CC[C@H]2[C@@H](C)C(=O)O[C@@H]3O[C@@]4(C)CC[C@H]1[C@]32OO4	inactive
